Screening results (PubChem)
PTPN22 act = activators of human LYP (PTPN22) phosphatase; recombinant LYP, DiFMUP fluorescence; 0 = plate median, 100 = signal doubled; activation, % at 2 µM; 96,000 tested, 0.11% active; AID 697;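 active means activation at 2 µM above a set limit, the mean plus 5 SD, cut at about 37% in these data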
Target sequence (Q9Y2R2 whole entry, looked up): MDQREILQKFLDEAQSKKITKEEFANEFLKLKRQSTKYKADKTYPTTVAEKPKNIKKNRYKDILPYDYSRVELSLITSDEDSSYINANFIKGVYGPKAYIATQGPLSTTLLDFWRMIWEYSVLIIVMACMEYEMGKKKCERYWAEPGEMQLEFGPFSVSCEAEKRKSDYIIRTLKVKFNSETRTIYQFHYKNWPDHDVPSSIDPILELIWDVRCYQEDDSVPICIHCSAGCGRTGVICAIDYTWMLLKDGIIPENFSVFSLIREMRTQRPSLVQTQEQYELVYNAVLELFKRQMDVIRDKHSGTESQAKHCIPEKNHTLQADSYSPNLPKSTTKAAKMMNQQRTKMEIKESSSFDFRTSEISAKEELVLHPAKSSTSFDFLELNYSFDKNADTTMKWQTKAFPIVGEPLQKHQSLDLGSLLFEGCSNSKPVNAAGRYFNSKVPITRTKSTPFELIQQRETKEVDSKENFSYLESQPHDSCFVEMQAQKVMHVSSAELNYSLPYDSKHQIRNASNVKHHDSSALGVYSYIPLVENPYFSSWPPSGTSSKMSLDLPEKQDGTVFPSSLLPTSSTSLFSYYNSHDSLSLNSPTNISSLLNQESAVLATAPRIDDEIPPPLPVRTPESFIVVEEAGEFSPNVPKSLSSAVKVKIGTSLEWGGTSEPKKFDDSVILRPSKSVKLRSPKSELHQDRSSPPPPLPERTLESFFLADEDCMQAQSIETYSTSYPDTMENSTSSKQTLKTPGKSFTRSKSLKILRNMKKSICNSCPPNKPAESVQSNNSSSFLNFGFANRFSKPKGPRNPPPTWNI
LYP inh 2 = inhibitors of human LYP (PTPN22) phosphatase. Q9Y2R2. recombinant LYP catalytic domain, DiFMUP fluorescence. inhibition, % at 2 µM. 96,000 tested, 0.21% active;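 active means inhibition at 2 µM at or above a set limit, the screen mean plus 3 SD, cut at about 24% in these data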;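 further: 0% = DMSO with enzyme and 100% = enzyme fully blocked by orthovanadate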
HUVEC tox IL1B = HUVEC cytotoxicity counter-screen, IL-1B stimulated; HUVEC cell count loss, Hoechst imaging; cell count reduction, % at 2 µM; 94,000 tested, 0.41% active; AID 845;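 active means cell count reduction more than 3 SD above the screen-wide mean, cut at about 70% in these data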;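 further: normalized per plate to untreated control cells as the no-loss baseline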
NFkB transloc inh = blocks IL-1B driven NFkB nuclear translocation in HUVEC cells | HUVEC IL-1B NFkB p65 nuclear translocation imaging | inhibition, % at 2 µM | 94,000 tested, 0.43% active | AID 796;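 active means inhibition above about 30% together with a positive call from visual inspection of the well image, limit read from the data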;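 further: nuclear over cytoplasmic p65 intensity ratio measured by imaging; 0% = IL-1B stimulated DMSO wells and 100% = unstimulated DMSO wells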
NFkB transloc pot = enhances IL-1B driven NFkB nuclear translocation. activation, % at 2 µM. HUVEC IL-1B NFkB p65 nuclear translocation imaging. 94,000 tested, 0.3% active. AID 819;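 active means activation above 40%, about the mean plus 3 SD, also judged a hit on visual image review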;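 further: percent activation is computed from the nuclear over cytoplasmic p65 intensity ratio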
Starred values were filed as active, the others as inactive; . = no result given. This is a sample that favours compounds with a hit; in the whole collection about 1.3% have one here.

SMILES	PTPN22 act	LYP inh 2	HUVEC tox IL1B	NFkB transloc inh	NFkB transloc pot
COc1ccc2c(C)cc(SCC(=O)Nc3c(C)n(C)n(-c4ccccc4)c3=O)nc2c1	-46.0	47.1*	-6.1	-12.2	12.2
COc1ccc(C(C)n2c(C)c3c(C)nnc(C)c3c2C)cc1 (stereo unspecified)	-1.7	5.7	-19.9	41.3*	-41.3
COc1ccc(NC(=O)[C@H](CCS(C)(=O)=O)N2Cc3ccccc3C2=O)c(OC)c1	-6.4	3.6	-2.2	-24.6	24.6
Cc1nc(CNS(=O)(=O)c2ccc3c(c2)OCCO3)cs1	-6.5	9.1	-10.6	-59.4	59.4*
O=C1CC(=O)N(Cc2ccco2)C(=S)N1	5.5	-8.4	5.4	31.5*	-31.5
Cn1c(N)c(C(=O)COC(=O)CCc2c[nH]c3ccccc23)c(=O)n(C)c1=O	26.5	-25.7	-2.6	-54.9	54.9*
COc1cccc(OC)c1-c1nn2c(-c3cc(-c4ccccc4)n[nH]3)nnc2s1	-38.7	37.5*	-1.9	-3.2	3.2
CC1CCCCN1C(=O)Cn1cc(/C=C2/C(=O)Nc3ccccc32)c2ccccc21 (stereo unspecified)	11.9	-9.6	-32.8	4.3	-4.3
COc1ccc(C)cc1S(=O)(=O)N1c2ccccc2CC1C (stereo unspecified)	-4.1	6.4	-0.6	-12.0	12.0
O=[N+]([O-])c1ccc(N2CCN(S(=O)(=O)c3ccc(Cl)cc3)CC2)cc1NCc1cccnc1	-20.1	24.3*	3.1	0.1	-0.1
COc1ccc(-c2cc(N)n(S(=O)(=O)c3ccc(F)cc3)n2)cc1OC	-1.1	0.2	-4.4	4.5	-4.5
Cc1cc(=O)n(CCCO)c(O)c1C#N	-10.2	7.4	-9.4	-8.9	8.9
N#C/C(=C\c1ccccc1)c1nc2ncccc2[nH]1	-6.1	11.0	.	.	.
Cc1c(Cc2ccccc2)sc(N)c1C(N)=O	-6.5	8.4	86.8*	98.4*	-98.4
O=C(Nc1ccc(N2CCCCC2)c(Cl)c1)c1ccc2c(c1)OCCO2	-34.3	35.7*	-4.8	-4.9	4.9
CC(C)(C)c1ccc(C(=O)N2CCC(C(=O)NCc3ccncc3)CC2)cc1	7.4	-11.0	93.5*	100.0*	-100.0
COC(=O)c1cn(NC(=O)c2ccc(OC)c(OC)c2)c(=O)c2ccccc12	3.5	-5.7	-2.0	39.0*	-39.0
CC(=O)Nc1nonc1NC(=O)c1ccc(C(C)(C)C)cc1	-58.6	58.5*	-2.5	-19.3	19.2
Cc1c(C(=O)OC(C)C)[nH]c2c1C(=O)CCC2	-2.3	-3.3	-27.0	0.6	-0.6
CSc1ccc(-c2nnn(Cc3ccccn3)n2)cc1	-4.5	1.9	-14.6	-10.7	10.7
CNC(=O)c1ccc(-n2nc(C)cc2-c2ccccc2)cc1	6.1	-3.0	-0.6	-15.1	15.1
CCOC(=O)c1cn(-c2nc(-c3ccc(Cl)c(Cl)c3)cs2)c2c(F)c(N3CCOCC3)c(F)cc2c1=O	-24.7	28.2*	-1.7	-1.0	1.0
Clc1ccccc1Sc1cnc2ccccc2n1	-3.6	0.2	-10.4	35.7*	-35.7
O=C(CN1CCN(c2cccc(C(F)(F)F)c2)CC1)Nc1cccc(C(F)(F)F)c1	-6.3	6.9	-1.0	8.8	-8.8
Cc1cccc(N(C(=O)c2ccc(CN3CCOCC3)o2)C(C(=O)NC(C)(C)C)c2ccc(F)cc2)c1 (stereo unspecified)	-0.8	0.3	20.6	17.0	-17.0
SMILES	PTPN22 act	LYP inh 2	HUVEC tox IL1B	NFkB transloc inh	NFkB transloc pot
CCN(CC)CCN1C(=O)C(O)=C(C(=O)c2ccco2)C1c1ccccn1 (stereo unspecified)	2.6	-4.0	11.0	-30.7	30.7
CC(C)CNc1nc(=S)nc(N(C)C)[nH]1	-1.0	4.5	20.6	37.2*	-37.2
CC(=O)CCc1c[nH]c2c(C(=O)O)cccc12	-3.1	1.8	-5.1	41.0*	-41.0
Cc1cc(C)n(-c2nc3ccccc3nc2N2CCCC2)n1	9.5	-8.8	80.0*	-5.7	5.7
CCOC(=O)/C(C#N)=C\c1ccc(OCC(=O)Nc2ccc(C)cc2C)c(OC)c1	-11.7	13.0	-27.3	2.3	-2.3
Clc1ccc(OCc2nn3c(-c4ccncc4)nnc3s2)cc1	-10.5	10.9	-18.5	-45.5	45.5*
O=C(NNS(=O)(=O)c1ccc(Br)cc1)c1ccncc1	1.0	3.8	6.6	34.9*	-34.9
